PubChem BioAssay (NCATS)
Inconclusive results are not listed. The source made the active and inactive calls. The call rests on the fitted dose curve; in most records, active means well fitted curve in the direction sought with a large enough effect; inconclusive means small, poorly fitted or top-dose-only effect, or another doubt; inactive means no such curve, though single readings can be large; an effect the other way counts as inactive or inconclusive.

How the values were obtained:
[1] = Quantitative High-Throughput drug screen in 47 multiple myeloma cell lines against the NCATS MIPE library collection: KHM11_PLB cell viability assay (AID 1918962); further: nearly all actives have a fitted effect of over 35% in size
Summary of the method: (§1)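 qHTS of the MIPE 4.0 collection: 500 myeloma cells/well, 48 h drug exposure at 37C in 5% CO2, then CellTiter-Glo for 5 min at room temperature before luminescence reading.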

[2] = Quantitative High-Throughput drug screen in 47 multiple myeloma cell lines against the NCATS MIPE library collection: JIM3_ECACC cell viability assay (AID 1918963; further: nearly all actives have a fitted effect of over 35% in size)
Summary of the method: as §1

[3] = Quantitative High-Throughput drug screen in 47 multiple myeloma cell lines against the NCATS MIPE library collection: JIM1_ECACC cell viability assay (AID 1918964)
Summary of the method: (§2)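 Viability readout: CellTiter-Glo luminescence following 5 min room-temperature incubation with reagent. Prior exposure: 48 h, 37C, humidified 5% CO2, 500 cells per well.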

[4] = Quantitative High-Throughput drug screen in 47 multiple myeloma cell lines against the NCATS MIPE library collection: INA6_PLB cell viability assay (AID 1918965; further: nearly all actives have a fitted effect of over 55% in size)
Summary of the method: (§3)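 Luminescent ATP measurement with CellTiter-Glo gives viability, scaled between DMSO-only wells (100%) and media-only wells (0%). Cells, 500 per well, faced library compounds for 48 hours at 37C.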

[5] = Quantitative High-Throughput drug screen in 47 multiple myeloma cell lines against the NCATS MIPE library collection: JJN3_DSMZ cell viability assay (AID 1918966; further: nearly all actives have a fitted effect of over 50% in size)
Summary of the method: as §2

[6] = Quantitative High-Throughput drug screen in 47 multiple myeloma cell lines against the NCATS MIPE library collection: Karpas25_ECACC cell viability assay (AID 1918968; further: nearly all actives have a fitted effect of over 35% in size)
Summary of the method: as §2

[7] = Quantitative High-Throughput drug screen in 47 multiple myeloma cell lines against the NCATS MIPE library collection: KMS27_JCRB cell viability assay (AID 1918970); further: nearly all actives have a fitted effect of over 30% in size
Summary of the method: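 Luminescent ATP read-out (CellTiter-Glo, 5 min at room temperature) after 48 h compound exposure of 500 KMS27_JCRB cells per well; DMSO wells define full viability and media-only wells zero.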

[8] = Quantitative High-Throughput drug screen in 47 multiple myeloma cell lines against the NCATS MIPE library collection: KMS12BM_JCRB cell viability assay (AID 1918971); further: nearly all actives have a fitted effect of over 35% in size
Summary of the method: (§4)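 Myeloma cell lines, 500 cells per well, exposed to MIPE 4.0 library compounds for 48 h at 37C, 5% CO2. Viability from ATP by CellTiter-Glo luminescence; normalised to DMSO (100%) and media-only (0%) wells.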

[9] = Quantitative High-Throughput drug screen in 47 multiple myeloma cell lines against the NCATS MIPE library collection: KMS21BM_JCRB cell viability assay (AID 1918974); conditions: ATP luminescence, 48 h; viability: at 45.8 µM (top of the series) unless noted
Summary of the method: as §2

[10] = Quantitative High-Throughput drug screen in 47 multiple myeloma cell lines against the NCATS MIPE library collection: KMS26_JCRB cell viability assay (AID 1918975); further: nearly all actives have a fitted effect of over 45% in size
Summary of the method: as §4

[11] = Quantitative High-Throughput drug screen in 47 multiple myeloma cell lines against the NCATS MIPE library collection: MMM1_PLB cell viability assay (AID 1918976); further: nearly all actives have a fitted effect of over 35% in size
Summary of the method: (§5)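 qHTS format: cells plated (500/well), pin-dosed with MIPE 4.0 compounds, kept 48 h at 37 °C. Readout was CellTiter-Glo luminescence, median RLU.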

[12] = Quantitative High-Throughput drug screen in 47 multiple myeloma cell lines against the NCATS MIPE library collection: MOLP8_DSMZ cell viability assay (AID 1918977); further: nearly all actives have a fitted effect of over 45% in size
Summary of the method: as §5

[13] = Quantitative High-Throughput drug screen in 47 multiple myeloma cell lines against the NCATS MIPE library collection: NCIH929_DSMZ cell viability assay (AID 1918978); further: nearly all actives have a fitted effect of over 35% in size
Summary of the method: as §5

[14] = Quantitative High-Throughput drug screen in 47 multiple myeloma cell lines against the NCATS MIPE library collection: OCIMY1_PLB cell viability assay (AID 1918979); further: nearly all actives have a fitted effect of over 35% in size
Summary of the method: as §5

[15] = Quantitative High-Throughput drug screen in 47 multiple myeloma cell lines against the NCATS MIPE library collection: MM1R_ATCC cell viability assay (AID 1918981); further: nearly all actives have a fitted effect of over 35% in size
Summary of the method: as §5

[16] = Quantitative High-Throughput drug screen in 47 multiple myeloma cell lines against the NCATS MIPE library collection: LP1_DSMZ cell viability assay (AID 1918982); further: nearly all actives have a fitted effect of over 35% in size
Summary of the method: as §5

[17] = Quantitative High-Throughput drug screen in 47 multiple myeloma cell lines against the NCATS MIPE library collection: H1112_PLB cell viability assay (AID 1918967; further: nearly all actives have a fitted effect of over 30% in size)
Summary of the method: as §2

[18] = Quantitative High-Throughput drug screen in 47 multiple myeloma cell lines against the NCATS MIPE library collection: KMS12PE_JCRB cell viability assay (AID 1918972); further: nearly all actives have a fitted effect of over 30% in size
Summary of the method: as §3

[19] = Quantitative High-Throughput drug screen in 47 multiple myeloma cell lines against the NCATS MIPE library collection: KMS20_JCRB cell viability assay (AID 1918973); further: nearly all actives have a fitted effect of over 45% in size
Summary of the method: as §2

[20] = Quantitative High-Throughput drug screen in 47 multiple myeloma cell lines against the NCATS MIPE library collection: MM1S_ATCC cell viability assay (AID 1918980); further: nearly all actives have a fitted effect of over 45% in size
Summary of the method: as §5
Potency means the concentration at half of the fitted maximal effect.

Structure (SMILES) | Potency [1] | Potency [2] | Potency [3] | Potency [4] | Potency [5] | Potency [6] | Potency [7] | Potency [8] | Potency [9] | Potency [10] | Potency [11] | Potency [12] | Potency [13] | Potency [14] | Potency [15] | Potency [16] | Potency [17] | Potency [18] | Potency [19] | Potency [20]
C[C@@H](Oc1cc(-c2cnn(C3CCNCC3)c2)cnc1N)c1c(Cl)ccc(F)c1Cl | 3.72 µM (active) | 8.33 µM (active) | 3.72 µM (active) | 4.69 µM (active) | 8.33 µM (active) | 2.35 µM (active) | 26.4 µM (active) | 16.6 µM (active) | 8.33 µM (active) | 14.8 µM (active) | 9.35 µM (active) | 13.2 µM (active) | 3.32 µM (active) | 20.9 µM (active) | 14.8 µM (active) | 14.8 µM (active) |  |  |  | 
COc1cc(OC2CCN(C)CC2)ccc1Nc1ncc2c(n1)n(C1CCCC1)c(=O)n2C | 6.62 µM (active) | 11.8 µM (active) | 11.8 µM (active) | 3.72 µM (active) |  | 6.62 µM (active) | 20.9 µM (active) | 9.35 µM (active) |  | 13.2 µM (active) |  |  | 6.62 µM (active) |  | 18.7 µM (active) |  | 14.8 µM (active) | 7.43 µM (active) | 7.43 µM (active) | 11.8 µM (active)
Cc1cc(Nc2cc(N3CCN(C)CC3)nc(Sc3ccc(NC(=O)C4CC4)cc3)n2)n[nH]1 | 1.32 µM (active) | 5.26 µM (active) | 6.62 µM (active) | 16.6 µM (active) |  | 18.7 µM (active) | 0.0118 µM (active) |  |  | 14.8 µM (active) | 10.5 µM (active) | 5.9 µM (active) | 5.9 µM (active) |  | 16.6 µM (active) |  |  | 0.166 µM (active) | 4.69 µM (active) | 13.2 µM (active)
COc1cc(Nc2ncc(F)c(Nc3ccc4c(n3)N(COP(=O)(O)O)C(=O)C(C)(C)O4)n2)cc(OC)c1OC | 1.48 µM (active) | 1.66 µM (active) | 1.18 µM (active) | 0.833 µM (active) |  | 3.32 µM (active) |  |  | 0.743 µM (active) |  |  |  |  |  |  |  | 1.66 µM (active) |  | 1.66 µM (active) | 20.9 µM (active)
CN1CCC(CNc2ccc3ncc(-c4cccc(OC(F)(F)F)c4)n3n2)CC1 | 6.62 µM (active) | 9.35 µM (active) | 8.33 µM (active) | 4.69 µM (active) |  | 7.43 µM (active) | 14.8 µM (active) |  | 9.35 µM (active) | 18.7 µM (active) |  | 18.7 µM (active) | 7.43 µM (active) | 20.9 µM (active) | 20.9 µM (active) | 26.4 µM (active) | 8.33 µM (active) | 7.43 µM (active) | 3.32 µM (active) | 7.43 µM (active)
CNC(=O)c1cc(Oc2ccc(NC(=O)Nc3cc(C(C)(C)C)nn3-c3ccc4ncccc4c3)c(F)c2)ccn1 | 2.64 µM (active) | 3.32 µM (active) | 7.43 µM (active) | 3.32 µM (active) |  | 6.62 µM (active) | 23.5 µM (active) | 5.9 µM (active) | 4.18 µM (active) | 9.35 µM (active) | 14.8 µM (active) | 4.18 µM (active) |  | 16.6 µM (active) | 7.43 µM (active) | 10.5 µM (active) | 4.18 µM (active) | 16.6 µM (active) | 5.9 µM (active) | 11.8 µM (active)
COc1ccc2c(c1)CC[C@@H](CN(C)CC(=O)O)[C@H]2c1ccccc1 | 0.662 µM (active) | 1.66 µM (active) | 0.372 µM (active) | 2.96 µM (active) | 10.5 µM (active) |  |  |  | 5.26 µM (active) | 1.87 µM (active) |  |  | 5.26 µM (active) |  | 3.72 µM (active) |  |  | 1.05 µM (active) |  | 9.35 µM (active)
C1=CCOCc2cc(ccc2OCCN2CCCC2)Nc2nccc(n2)-c2cccc(c2)OCC1 | 1.66 µM (active) | 2.64 µM (active) | 0.743 µM (active) | 1.48 µM (active) |  | 1.66 µM (active) | 1.48 µM (active) |  |  | 4.18 µM (active) | 3.32 µM (active) | 2.09 µM (active) | 2.35 µM (active) | 5.9 µM (active) | 2.64 µM (active) |  | 5.26 µM (active) |  | 2.35 µM (active) | 2.64 µM (active)
CC(C)c1cc(C(=O)N2Cc3ccc(CN4CCN(C)CC4)cc3C2)c(O)cc1O | 0.0935 µM (active) | 0.187 µM (active) | 0.0743 µM (active) | 0.118 µM (active) |  | 0.166 µM (active) | 0.132 µM (active) | 0.264 µM (active) |  | 0.235 µM (active) | 0.418 µM (active) | 0.148 µM (active) | 0.166 µM (active) | 0.418 µM (active) | 0.418 µM (active) |  | 5.26 µM (active) | 0.118 µM (active) | 0.187 µM (active) | 0.332 µM (active)
NCC(=O)Nc1ccc(-n2nc(C(F)(F)F)cc2-c2ccc3c(ccc4ccccc43)c2)cc1 | 26.4 µM (active) | 18.7 µM (active) |  | 18.7 µM (active) | 20.9 µM (active) | 16.6 µM (active) |  |  |  |  | 23.5 µM (active) |  | 16.6 µM (active) |  |  | 23.5 µM (active) | 20.9 µM (active) |  | 9.35 µM (active) | 
O=C(NCCS(=O)(=O)c1ccc(C(F)(F)F)cn1)c1ccc(Cl)cc1 | inactive | inactive |  | inactive | inactive | inactive |  | 0.0235 µM (active) |  |  | inactive | inactive | inactive | inactive |  |  |  | inactive |  | inactive
